# PubChem BioAssay (NCATS)
# Several values for one entry are separate records, joined by “and”; a condition that tells them apart may be missing. Equal entries are not always repeated. Records with an inconclusive call do not appear. A call without a number means that no potency is given here. A number with no mark means an inactive call. Activity calls are given as the source filed them. Unless noted, the call rests on the fitted dose curve; in most records, active means well fitted curve in the direction sought with a large enough effect in the repeat runs; inconclusive means weak or mixed curves; inactive means no such curve, though single readings can be large; an effect the other way counts as inactive or inconclusive. Where a SMILES comes first, the peptide text is derived from it.
# Legend:
# [1] = Cell Viability qHTS for small molecule stabilizers of the endoplasmic reticulum resident proteome (AID 1508629; active means well fitted curve in the direction sought with a large enough effect; an effect the other way counts as inactive or inconclusive;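 further: human SH-SY5Y neuroblastoma cells carrying the GLuc-SERCaMP reporter; compound exposure about 46 h in total before the viability read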); conditions: cell viability counter-screen, 100 nM thapsigargin for final 4 h
# [2] = A High-Content qHTS Against Drug Library for the Identification of Small Molecules that Inhibit DYT1 Early Onset Primary Dystonia-Associated Cell Pathology (AID 1645839; calls by dose curve; further: potency means the concentration at half of the fitted maximal effect); conditions: HEK293 Flp-In EGFP-delE TorsinA, punctate imaging, 48 h; series mostly up to 46.1 µM
# How it was run: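 Cells were seeded and left for 24 h, then dosed with compound alongside tetracycline induction of mutant EGFP-TorsinA. They were incubated for 48 h, fixed in 4% paraformaldehyde, permeabilized and imaged for mislocalization (%pathology) and cell count.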
# [3] = target: Cytochrome P450 2D6 (Homo sapiens) (UniProt P10635); test: Cytochrome P450 family 2 subfamily D member 6 (CYP2D6) small molecule antagonists: luciferase biochemical (cell-free) qHTS assay (AID 1645840); conditions: P450-Glo CYP2D6 enzyme, luciferin luminescence, 1 h; series mostly up to 57.4 µM; further: nearly all actives have a fitted effect of over 55% in size; further: potency means the concentration at half of the fitted maximal effect
# Cytochrome P450 2D6 (Homo sapiens), sequence (P10635 whole entry, looked up): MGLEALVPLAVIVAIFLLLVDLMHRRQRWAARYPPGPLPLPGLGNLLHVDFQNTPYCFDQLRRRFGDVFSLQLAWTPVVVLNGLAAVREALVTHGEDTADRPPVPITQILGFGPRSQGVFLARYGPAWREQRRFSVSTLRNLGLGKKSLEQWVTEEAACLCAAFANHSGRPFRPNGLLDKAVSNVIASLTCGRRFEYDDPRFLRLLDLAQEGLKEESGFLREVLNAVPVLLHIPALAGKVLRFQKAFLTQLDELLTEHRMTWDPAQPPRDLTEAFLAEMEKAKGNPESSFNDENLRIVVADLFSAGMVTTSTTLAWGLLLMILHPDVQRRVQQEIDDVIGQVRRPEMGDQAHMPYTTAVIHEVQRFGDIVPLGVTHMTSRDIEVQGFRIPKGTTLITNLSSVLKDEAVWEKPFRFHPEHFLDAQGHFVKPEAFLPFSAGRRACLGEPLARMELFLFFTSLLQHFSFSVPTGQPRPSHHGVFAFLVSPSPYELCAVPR
# How it was run: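 P450-Glo CYP2D6 system: proluciferin substrate converted by enzyme to luciferin, read by luminescence proportional to activity. Enzyme-substrate mix with compound 10 min at room temperature, then NADPH regeneration 1 h before detection reagent.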
# [4] = target: Cytochrome P450 2C9 (Homo sapiens) (UniProt P11712); test: Cytochrome P450 family 2 subfamily C member 9 (CYP2C9) small molecule antagonists: luciferase biochemical (cell-free) qHTS assay (AID 1645842); conditions: P450-Glo CYP2C9 enzyme assay, luciferin luminescence; series mostly up to 57.4 µM; further: nearly all actives have a fitted effect of over 55% in size; further: potency means the concentration at half of the fitted maximal effect
# Cytochrome P450 2C9 (Homo sapiens), sequence (P11712 whole entry, looked up): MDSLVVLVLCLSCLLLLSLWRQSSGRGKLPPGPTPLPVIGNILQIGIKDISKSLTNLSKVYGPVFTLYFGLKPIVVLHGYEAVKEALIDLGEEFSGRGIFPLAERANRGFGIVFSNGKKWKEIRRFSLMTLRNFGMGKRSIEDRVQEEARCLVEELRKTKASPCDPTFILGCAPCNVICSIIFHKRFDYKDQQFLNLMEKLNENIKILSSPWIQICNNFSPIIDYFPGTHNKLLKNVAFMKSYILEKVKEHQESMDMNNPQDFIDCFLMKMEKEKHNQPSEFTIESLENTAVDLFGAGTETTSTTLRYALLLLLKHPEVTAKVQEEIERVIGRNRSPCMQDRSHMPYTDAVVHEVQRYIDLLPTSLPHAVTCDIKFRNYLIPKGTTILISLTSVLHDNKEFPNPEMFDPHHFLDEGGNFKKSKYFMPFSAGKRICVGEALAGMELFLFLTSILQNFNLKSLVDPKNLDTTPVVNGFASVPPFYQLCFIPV
# How it was run: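 P450-Glo CYP2C9 system: proluciferin substrate with enzyme in mix containing 0.4% BSA, 10 min at room temperature, then NADPH regeneration solution added and incubated 1 h at 37C. Detection reagent stopped reaction; luminescence read after 20 min as RLU.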
# [5] = Confirmatory qHTS for small molecule stabilizers of the endoplasmic reticulum resident proteome: Secreted ER Calcium Modulated Protein (SERCaMP) assay (AID 1508628; active means well fitted curve in the direction sought with a large enough effect; an effect the other way counts as inactive or inconclusive; further: potency means the concentration at half of the fitted maximal effect; nearly all actives have a fitted effect of over 40% in size); conditions: SERCaMP secreted luciferase ER calcium/proteostasis reporter; series mostly up to 76.3 µM
# How it was run: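 GLuc-SERCaMP-expressing SH-SY5Y cells, pretreated 16 h with compound, are challenged with thapsigargin to empty ER calcium stores; after 4 h, coelenterazine is added directly to the medium and luminescence is imaged.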
# [6] = Primary qHTS for small molecule stabilizers of the endoplasmic reticulum resident proteome: Secreted ER Calcium Modulated Protein (SERCaMP) assay (AID 1508630; active means well fitted curve in the direction sought with a large enough effect; an effect the other way counts as inactive or inconclusive); conditions: SH-SY5Y GLuc-SERCaMP (Gaussia luciferase released on ER calcium loss) secretion, thapsigargin, luminescence; series mostly up to 38.4 µM
# How it was run: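 The SH-SY5Y reporter protocol was run at 3 concentrations up to 38.3 uM (primary) or 11 concentrations (follow-up): 16 h compound, 100 nM thapsigargin for 4 h, then extracellular luciferase luminescence.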
# [7] = Counterscreen qHTS for small molecule stabilizers of the endoplasmic reticulum resident proteome: GLuc-NoTag assay (AID 1508627; active means well fitted curve in the direction sought with a large enough effect; an effect the other way counts as inactive or inconclusive;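 further: SH-SY5Y cells given compound then 100 nM thapsigargin to empty ER calcium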); conditions: Gaussia luciferase NoTag secretion counterscreen, luminescence, thapsigargin 100 nM for final 4 h; series mostly up to 76.4 µM
# How it was run: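 Counterscreen line: SH-SY5Y-GLuc-NoTag. Seed, 5 h; compound, 19 h; thapsigargin 100 nM, 4 h; 37C/5% CO2. Readout: secreted GLuc luminescence, coelenterazine 0.07x final, no lysis.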
# [8] = target: Cytochrome P450 3A4 (Homo sapiens) (UniProt P08684); test: Cytochrome P450 family 3 subfamily A member 4 (CYP3A4) small molecule antagonists: luciferase qHTS assay (AID 1645841); conditions: P450-Glo CYP3A4 enzyme assay, luciferin luminescence; series mostly up to 57.4 µM; further: nearly all actives have a fitted effect of over 45% in size; further: potency means the concentration at half of the fitted maximal effect
# Cytochrome P450 3A4 (Homo sapiens), sequence (P08684 whole entry, looked up): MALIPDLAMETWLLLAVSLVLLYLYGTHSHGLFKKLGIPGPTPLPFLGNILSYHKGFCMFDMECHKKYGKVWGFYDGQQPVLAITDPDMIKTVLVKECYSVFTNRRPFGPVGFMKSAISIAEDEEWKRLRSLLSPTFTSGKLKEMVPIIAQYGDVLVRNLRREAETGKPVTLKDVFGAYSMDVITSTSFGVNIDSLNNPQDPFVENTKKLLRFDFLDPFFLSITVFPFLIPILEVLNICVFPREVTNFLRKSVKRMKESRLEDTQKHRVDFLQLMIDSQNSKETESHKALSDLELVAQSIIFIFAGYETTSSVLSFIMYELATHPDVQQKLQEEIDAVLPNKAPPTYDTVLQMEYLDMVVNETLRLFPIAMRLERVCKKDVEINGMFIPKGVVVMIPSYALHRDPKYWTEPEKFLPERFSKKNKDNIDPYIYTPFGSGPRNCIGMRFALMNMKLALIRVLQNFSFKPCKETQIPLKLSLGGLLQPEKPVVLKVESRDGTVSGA
# How it was run: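 P450-Glo CYP3A4 enzyme with proluciferin substrate preincubated 10 min with compound at room temperature, then NADPH regeneration 1 h. Luciferin detection reagent added for 20 min; luminescence recorded. Ketoconazole positive control.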
SMILES,max response [1],Potency [2],Potency [3],Potency [4],Potency [5],Potency [6],Potency [7],Potency [8]
C=CCNc1nc(NCC=C)nc(N2CCN(C(c3ccc(F)cc3)c3ccc(F)cc3)CC2)n1,26.9%,inactive,inactive,inactive,–,–,–,–
COC(=O)[C@H]1[C@H]2C[C@@H]3c4[nH]c5cc(OC)ccc5c4CCN3C[C@H]2C[C@@H](OC(=O)/C=C/c2ccc(O)c(OC)c2)[C@@H]1OC,–,–,inactive,–,20 µM (active),–,–,–
CCC1=C[C@@H]2CN(C1)Cc1c([nH]c3ccccc13)[C@@](C(=O)OC)(c1cc3c(cc1OC)N(C)[C@H]1[C@@](O)(C(=O)OC)[C@H](OC(C)=O)[C@]4(CC)C=CCN5CC[C@]31[C@@H]54)C2,–,–,–,–,–,inactive,–,–
CC(C)(c1ccc(O)cc1)c1ccc(O)cc1,–,31.6 µM (active),43.9 µM (active),27.2 µM (active),89.1 µM (active) and 44.7 µM (active) and 50.1 µM (active),–,inactive,–
COc1cc(OC)nc(O[C@H](C(=O)O)C(OC)(c2ccccc2)c2ccccc2)n1,–,inactive,inactive,inactive,–,inactive,–,–
CCOC(=O)CN1CCCC1=O,–,inactive,inactive,inactive,–,inactive,–,inactive
CC1c2ccccc2CN1NC(=O)c1ccc(Cl)c(S(N)(=O)=O)c1 (stereo not drawn),–,inactive,inactive,inactive,–,inactive,–,inactive
CN(C)CCN(Cc1ccsc1)c1ccccn1,–,inactive,6.92 µM (active),inactive,–,inactive,–,–
CCCCCC1Nc2cc(C(F)(F)F)c(S(N)(=O)=O)cc2S(=O)(=O)N1 (stereo not drawn),–,inactive,3.89 µM (active),1.95 µM (active),–,inactive,–,inactive
CC(=O)N[C@@H](CO)C(=O)N[C@@H](CC(=O)O)C(=O)N[C@@H](CCCCN)C(=O)N1CCC[C@H]1C(=O)O (Ac-SDKP-OH),–,inactive,inactive,inactive,–,inactive,–,–
COCCOCC(OC)OC,–,inactive,inactive,inactive,–,inactive,–,inactive
O=C(O)C1CCC1,–,inactive,inactive,inactive,–,inactive,–,inactive
CC(=O)OCC(=O)[C@@]1(O)CCC2C3CCC4=CC(=O)CC[C@]4(C)C3[C@@H](O)C[C@@]21C (stereo partly drawn),–,inactive,inactive,–,–,inactive,–,–
CO[C@]1(NC(=O)CSC(F)F)C(=O)N2C(C(=O)O)=C(CSc3nnnn3CCO)CO[C@H]21,–,inactive,inactive,inactive,–,inactive,–,–
COc1cc2c(cc1OC)CN(C(=O)[C@H](C)N[C@@H](CCc1ccccc1)C(=O)O)[C@H](C(=O)O)C2,–,inactive,inactive,inactive,–,inactive,–,–
CN1Cc2cc(C(=O)N3CCC(C4CCNCC4)CC3)ccc2N[C@@H](CC(=O)O)C1=O,–,inactive,inactive,inactive,–,inactive,–,–

SMILES,max response [1],Potency [2],Potency [3],Potency [4],Potency [5],Potency [6],Potency [7],Potency [8]
NS(=O)(=O)c1ccc(N2CCCCS2(=O)=O)cc1,–,inactive,inactive,inactive,–,inactive,–,–
NC(=O)NC1N=C([O][Al])NC1=O (stereo not drawn),–,inactive,13.8 µM (active),inactive,–,inactive,–,5.49 µM (active)
CCN(CC)CC(=O)Nc1c(C)cccc1C(=O)OC,–,inactive,inactive,inactive,–,inactive,–,–
C[C@]12CCC(=O)C=C1CC[C@@H]1[C@@H]2[C@@H](O)C[C@@]2(C)[C@H]1CC[C@]2(O)C(=O)COC(=O)CCC(=O)O,–,inactive,inactive,inactive,–,inactive,–,–
O=C(NN1CCCC1)NS(=O)(=O)c1ccc(Cl)cc1,–,inactive,inactive,inactive,–,inactive,–,inactive
Nc1ncnc2nc[nH]c12,–,inactive,inactive,inactive,–,inactive,–,inactive
C[C@@H]1C[C@H]2[C@@H]3CCC4=CC(=O)C=C[C@]4(C)[C@@]3(F)[C@@H](O)C[C@]2(C)[C@@]1(O)C(=O)COC(=O)c1ccncc1,–,inactive,1.23 µM (active),2.45 µM (active),–,inactive,–,–
CC(=O)N(CC(=O)N(C)C)c1ccccc1,–,inactive,inactive,inactive,–,inactive,–,inactive
O=C(O)[C@H](O)[C@@H](O)[C@H](O[C@@H]1O[C@H](CO)[C@H](O)[C@H](O)[C@H]1O)[C@H](O)CO,–,inactive,inactive,inactive,–,inactive,–,–
O=[N+]([O-])c1nccn1CO[C@@H](CO)[C@H](O)CO,–,inactive,inactive,inactive,–,inactive,–,–
CN(C)C(=O)CNC(=O)Cc1ccccc1,–,inactive,inactive,inactive,–,inactive,–,inactive
CCCCCC[C@@H](CCC)C(=O)O,–,inactive,inactive,inactive,–,inactive,–,–
CCCCN(CCN(CCCC)C(=O)N1CCOCC1)C(=O)N1CCOCC1,–,inactive,inactive,inactive,–,inactive,–,–
COc1ccc(CCC(C)=O)cc1,–,inactive,inactive,inactive,–,inactive,–,–
Nc1nc2ccccc2n1Cc1ccc(F)cc1,–,inactive,0.0977 µM (active),inactive,–,inactive,–,–
C/C=C(/C(=C/C)c1ccc(OC(C)=O)cc1)c1ccc(OC(C)=O)cc1,–,8.91 µM (active),inactive,17.4 µM (active),–,inactive,–,–
